Results from PubChem BioAssay.
The source made the active and inactive calls.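 How the source made its calls: active means normalized viability below 100% at a tested concentration; inactive means the rest.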

Assay: drug combination growth inhibition, ovarian cancer – cell-based, oncology-focused library, rucaparib conditional, profiling panel (AID 1508598)
Conditions: patient-derived ovarian cancer cells, CellTiter-Glo viability, 144 h, hits give low values
[1] = at 0.000305 µM, OCI-C5x cells, with rucaparib 10 µM, 100% = cells with rucaparib alone
[2] = at 0.000305 µM, OCI-C5x cells, without rucaparib
[3] = at 0.000305 µM, OCI-P5x cells, with rucaparib 20 µM, 100% = cells with rucaparib alone
[4] = at 0.000305 µM, OCI-P5x cells, without rucaparib
[5] = at 0.00122 µM, OCI-C5x cells, with rucaparib 10 µM, 100% = cells with rucaparib alone
[6] = at 0.00122 µM, OCI-C5x cells, without rucaparib
[7] = at 0.00122 µM, OCI-P5x cells, with rucaparib 20 µM, 100% = cells with rucaparib alone
[8] = at 0.00122 µM, OCI-P5x cells, without rucaparib
[9] = at 0.00488 µM, OCI-C5x cells, with rucaparib 10 µM, 100% = cells with rucaparib alone
[10] = at 0.00488 µM, OCI-C5x cells, without rucaparib
[11] = at 0.00488 µM, OCI-P5x cells, with rucaparib 20 µM, 100% = cells with rucaparib alone
[12] = at 0.00488 µM, OCI-P5x cells, without rucaparib
[13] = at 0.0195 µM, OCI-C5x cells, with rucaparib 10 µM, 100% = cells with rucaparib alone
[14] = at 0.0195 µM, OCI-C5x cells, without rucaparib
[15] = at 0.0195 µM, OCI-P5x cells, with rucaparib 20 µM, 100% = cells with rucaparib alone
[16] = at 0.0195 µM, OCI-P5x cells, without rucaparib
[17] = at 0.0781 µM, OCI-C5x cells, with rucaparib 10 µM, 100% = cells with rucaparib alone
[18] = at 0.0781 µM, OCI-C5x cells, without rucaparib
[19] = at 0.0781 µM, OCI-P5x cells, with rucaparib 20 µM, 100% = cells with rucaparib alone
[20] = at 0.0781 µM, OCI-P5x cells, without rucaparib
[21] = at 0.313 µM, OCI-C5x cells, with rucaparib 10 µM, 100% = cells with rucaparib alone
[22] = at 0.313 µM, OCI-C5x cells, without rucaparib
[23] = at 0.313 µM, OCI-P5x cells, with rucaparib 20 µM, 100% = cells with rucaparib alone
[24] = at 0.313 µM, OCI-P5x cells, without rucaparib
[25] = at 1.25 µM, OCI-C5x cells, with rucaparib 10 µM, 100% = cells with rucaparib alone
[26] = at 1.25 µM, OCI-C5x cells, without rucaparib
[27] = at 1.25 µM, OCI-P5x cells, with rucaparib 20 µM, 100% = cells with rucaparib alone
[28] = at 1.25 µM, OCI-P5x cells, without rucaparib
[29] = at 5 µM, OCI-C5x cells, with rucaparib 10 µM, 100% = cells with rucaparib alone
[30] = at 5 µM, OCI-C5x cells, without rucaparib
[31] = at 5 µM, OCI-P5x cells, with rucaparib 20 µM, 100% = cells with rucaparib alone
[32] = at 5 µM, OCI-P5x cells, without rucaparib

Measured: viability

CC#C[C@@]1(O)CC[C@H]2[C@@H]3CCC4=CC(=O)CCC4=C3[C@H](c3ccc(N(C)C)cc3)C[C@@]21C
inactive: [1] 124% | [2] 104% | [5] 112% | [6] 114% | [9] 122% | [10] 108% | [13] 118% | [14] 110% | [17] 122% | [18] 111% | [21] 113% | [22] 118% | [25] 121% | [26] 118% | [29] 162% | [30] 140%
active: [3] 88.4% | [4] 89.8% | [7] 88.8% | [8] 94.8% | [11] 93.3% | [12] 95% | [15] 86.7% | [16] 87.4% | [19] 84.5% | [20] 86.4% | [23] 83.6% | [24] 89.9% | [27] 87.2% | [28] 91% | [31] 72.1% | [32] 89.7%

Cc1cc(NC(=O)c2cccc(NC(=O)/C=C/CN(C)C)c2)ccc1Nc1nccc(-c2cccnc2)n1
inactive: [1] 118% | [2] 133% | [3] 111% | [4] 110% | [5] 116% | [6] 132% | [7] 108% | [8] 113% | [9] 140% | [10] 160% | [11] 108% | [12] 107% | [13] 146% | [14] 172% | [15] 104% | [16] 106% | [17] 180% | [18] 183% | [19] 111% | [20] 109% | [21] 172% | [22] 199% | [23] 116% | [24] 112% | [25] 163% | [26] 186% | [27] 103% | [28] 116% | [29] 159% | [30] 194% | [32] 108%
active: [31] 83.9%

C[C@@]12CC[C@H]3c4ccc(O)cc4C[C@@H](CCCCCCCCCS(=O)CCCC(F)(F)C(F)(F)F)[C@H]3[C@@H]1CC[C@@H]2O (stereo not given in full)
active: [2] 99.5% | [6] 98.6%
inactive: [1] 127% | [3] 110% | [4] 107% | [5] 116% | [7] 109% | [8] 112% | [9] 118% | [10] 110% | [11] 116% | [12] 117% | [13] 118% | [14] 108% | [15] 116% | [16] 122% | [17] 114% | [18] 112% | [19] 119% | [20] 118% | [21] 119% | [22] 125% | [23] 122% | [24] 120% | [25] 123% | [26] 112% | [27] 119% | [28] 121% | [29] 124% | [30] 128% | [31] 119% | [32] 122%

COc1cccc2c1C(=O)c1c(O)c3c(c(O)c1C2=O)C[C@@](O)(C(=O)CO)C[C@H]3O[C@H]1C[C@H](N)[C@H](O)[C@H](C)O1
active: [19] 97.4% | [20] 82% | [23] 58.8% | [24] 32.7% | [25] 50% | [26] 16.5% | [27] 10.3% | [28] 13.8% | [29] 4.6% | [30] 1.33% | [31] 5.65% | [32] 8.22%
inactive: [1] 127% | [2] 120% | [3] 109% | [4] 109% | [5] 111% | [6] 111% | [7] 110% | [8] 106% | [9] 118% | [10] 117% | [11] 104% | [12] 108% | [13] 130% | [14] 110% | [15] 103% | [16] 106% | [17] 115% | [18] 103% | [21] 164% | [22] 125%

O=C(O)c1cc(I)ccc1NC(=O)[C@H](Cc1ccccc1)NCc1ccccc1
inactive: [1] 126% | [2] 116% | [4] 102% | [5] 129% | [6] 111% | [7] 107% | [9] 133% | [10] 118% | [13] 119% | [14] 116% | [17] 124% | [18] 116% | [21] 134% | [22] 111% | [25] 132% | [26] 115% | [29] 126% | [30] 112%
active: [3] 98.3% | [8] 99.9% | [11] 98.6% | [12] 97.1% | [15] 95.6% | [16] 99.8% | [19] 97.8% | [20] 92.4% | [23] 95.5% | [24] 85.4% | [27] 80.7% | [28] 77.5% | [31] 73.4% | [32] 81.4%
